We go through 17 molecules from PubChem BioAssay (Tox21).

Values joined by “and” are separate entries in the source; they are usually repeats but may differ in a detail not shown here. Identical values can stand only once. Some structures have more than one record in an assay (separate samples or runs), and their calls can disagree. Active and inactive are the calls of the source. Unless noted, the call rests on the fitted dose curve; in most records, active means well fitted curve in the direction sought with a large enough effect in the repeat runs; inconclusive means weak or mixed curves; inactive means no such curve, though single readings can be large; an effect the other way counts as inactive or inconclusive.

Test [1] has as its target Estrogen receptor (Homo sapiens) (UniProt P03372). As to the kind of experiment: qHTS assay to identify small molecule antagonists of the estrogen receptor alpha (ER-alpha) signaling pathway (AID 743069; active means well fitted curve in the direction sought with a large enough effect in the signal ratio in the repeat runs, not every such curve was filed as active; inconclusive means weak or mixed curves, or effect the other way; inactive means no such curve, though single readings can be large or run the other way; the % refers to the signal ratio; further: potency means the concentration at half of the fitted maximal effect). The gist of the method:
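Compound effects are measured against 17beta-estradiol stimulation in HEK293 cells with a UAS-controlled beta-lactamase reporter for ER-alpha. Exposure lasts 18 hr at 37C; LiveBLAzer B/G FRET substrate follows for 2 hr at room temperature.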
(In general: Quantitative high-throughput screening tests each substance at several concentrations.)

A short description of test [2]: qHTS assay to identify small molecule antagonists of the estrogen receptor alpha (ER-alpha) signaling pathway - cell viability counter screen (AID 743074; calls by dose curve;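 further: HEK293 cells carrying ER-alpha-UAS-bla reporter stimulated with 17beta-estradiol; on the % scale 0 is the no-effect control and ±100 the full control effect; nearly all actives have a fitted effect of over 45% in size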).
For test [3], the target named is Estrogen receptor (Homo sapiens) (UniProt P03372). The experiment in a line: qHTS assay to identify small molecule agonists of the estrogen receptor alpha (ER-alpha) signaling pathway (AID 743075; calls by dose curve; further: potency means the concentration at half of the fitted maximal effect; on activation: on the % scale 0 is the no-effect control and ±100 the full control effect).
For test [4] the target is unchanged. As to the kind of experiment: qHTS assay to identify small molecule agonists of the estrogen receptor alpha (ER-alpha) signaling pathway using the BG1 cell line (AID 743079). Further: nearly all actives have a fitted effect of over 20% in size. Further: potency means the concentration at half of the fitted maximal effect.
The nature of test [5]: qHTS assay to identify small molecule antagonists of the estrogen receptor alpha (ER-alpha) signaling pathway using the BG1 cell line (AID 743080; calls by dose curve;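 further: BG1 cells stimulated with 17beta-estradiol alongside compound; nearly all actives have a fitted effect of over 25% in size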; further: potency means the concentration at half of the fitted maximal effect). The gist of the method: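 BG1-Luc-4E2 cells (endogenous full-length ER-alpha, 4xERE luciferase) hormone-starved 5 days in charcoal-stripped FBS, plated 4,000/well for 24 h, then compound plus 17beta-estradiol for 21.5 h at 37 C; ONE-Glo luminescence read.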

Test [6] in a line: qHTS assay to identify small molecule antagonists of the estrogen receptor alpha (ER-alpha) signaling pathway using the BG1 cell line - cell viability counter screen (AID 743081).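 Further: compound given together with 17beta-estradiol as the ER stimulus; series mostly up to about 70 µM; on the % scale 0 is the no-effect control and ±100 the full control effect; nearly all actives have a fitted effect of over 45% in size.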
The target of the next test is Aromatase (Homo sapiens) (UniProt P11511). The experiment in a line: qHTS assay to identify aromatase inhibitors (AID 743083). Further: nearly all actives have a fitted effect of over 55% in size. Further: potency means the concentration at half of the fitted maximal effect.
Test [7] is described as follows: qHTS assay to identify aromatase inhibitors - cell viability counter screen (AID 743084).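 Further: cells stimulated with testosterone during compound exposure; on the % scale 0 is the no-effect control and ±100 the full control effect; nearly all actives have a fitted effect of over 55% in size.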
The target of test [8] is Aryl hydrocarbon receptor (Homo sapiens) (UniProt P35869). The experiment in a line: qHTS assay to identify small molecule that activate the aryl hydrocarbon receptor (AhR) signaling pathway (AID 743085). Further: nearly all actives have a fitted effect of over 15% in size. Further: potency means the concentration at half of the fitted maximal effect. The gist of the method:
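Compounds were tested in HepG2 hepatocellular carcinoma cells harbouring a stably integrated luciferase gene under control of 20 DREs. Increased reporter signal after 24 h treatment at 37C was taken as AhR activation.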

A short description of test [9]: qHTS assay to identify small molecule that activate the aryl hydrocarbon receptor (AhR) signaling pathway - cell viability counter screen (AID 743086). Further: series mostly up to about 70 µM; on the % scale 0 is the no-effect control and ±100 the full control effect; nearly all actives have a fitted effect of over 45% in size. The gist of the method: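 Cytotoxicity counter screen: CellTiter-Fluor signal (30 min, 37 C) in 4000 HepG2 cells/well carrying the DRE-luciferase reporter, following 24 h compound exposure at 37 C.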
Test [10] in a line: qHTS assay to identify small molecule antagonists of the peroxisome proliferator-activated receptor gamma (PPARg) signaling pathway - cell viability counter screen (AID 743194). Further: nearly all actives have a fitted effect of over 55% in size. Further: potency means the concentration at half of the fitted maximal effect. The gist of the method:
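Viability was measured as CellTiter-Glo luminescence in GeneBLAzer PPARg UAS-bla HEK293H cells. These cells had been exposed 17 h at 37 C to compounds together with rosiglitazone at 50 nM final, with the beta-lactamase readout taken in the same wells.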

A short description of test [11]: qHTS assay for small molecule agonists of the antioxidant response element (ARE) signaling pathway (AID 743202; active means well fitted activation curve with a large enough effect in the signal ratio in the repeat runs, not every such curve was filed as active; inconclusive means weak or mixed curves, or effect the other way; inactive means no such curve, though single readings can be large or run the other way; the % refers to the signal ratio; further: potency means the concentration at half of the fitted maximal effect). The gist of the method:
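An ARE-responsive beta-lactamase gene stably integrated in HepG2 cells serves as reporter. After 5 h plating and 16 h compound incubation at 37 C, fluorescence of the B/G FRET substrate was measured.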

Test [12] is described as follows: qHTS assay for small molecule agonists of the antioxidant response element (ARE) signaling pathway - cell viability counter screen (AID 743203; calls by dose curve; further: nearly all actives have a fitted effect of over 55% in size; further: potency means the concentration at half of the fitted maximal effect). The gist of the method: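 CellSensor ARE-bla HepG2 cells, 2,000 per well, rested 5 hrs at 37C/5% CO2, then exposed to compound in DMSO for 16 hrs; viability read as CellTiter-Glo luminescence after 30 min at room temperature, in the reporter wells.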

For test [13], the system named is thyroid hormone receptor (rat, GH3 cells). As to the kind of experiment: qHTS assay to identify small molecule agonists of the thyroid receptor (TR) signaling pathway (AID 743066; calls by dose curve; further: on the % scale 0 is the no-effect control and ±100 the full control effect).
The target of test [14] is Peroxisome proliferator-activated receptor gamma (Homo sapiens) (UniProt P37231). As to the kind of experiment: qHTS assay to identify small molecule antagonists of the peroxisome proliferator-activated receptor gamma (PPARg) signaling pathway (AID 743191; calls by dose curve; further: series mostly up to about 63 µM; on the % scale 0 is the no-effect control and ±100 the full control effect; nearly all actives have a fitted effect of over 30% in size). The gist of the method: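 Beta-lactamase reporter under UAS control in HEK293H PPARg-bla cells; compound treatment 17 h at 37C. Read-out: fluorescence intensity after 1 h room-temperature incubation with LiveBLAzer B/G FRET substrate.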

Test [15] is described as follows: qHTS assay for small molecule activators of the heat shock response signaling pathway - cell viability counter screen (AID 743209). Further: on the % scale 0 is the no-effect control and ±100 the full control effect; nearly all actives have a fitted effect of over 50% in size. The gist of the method: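 CellSensor HSE-bla HeLa cells, plated overnight at 37 C/5% CO2, were exposed to compounds in DMSO for 5 h at 37 C. Viability was then read in the same wells by CellTiter-Glo luminescence after 30 min at room temperature.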

Test [16] is described as follows: qHTS assay for small molecule activators of the heat shock response signaling pathway (AID 743210; active means well fitted activation curve with a large enough effect in the signal ratio in the repeat runs, with a control signal flat, not every such curve was filed as active; inconclusive means weak or mixed curves; the % refers to the signal ratio;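 further: HeLa cells with beta-lactamase reporter driven by heat shock elements; series mostly up to about 63 µM; on the % scale 0 is the no-effect control and ±100 the full control effect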). The gist of the method:
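In HSE-bla HeLa cells, 5 h compound incubation (37 C) precedes addition of LiveBLAzer B/G substrate; after 2.5 h at room temperature, fluorescence intensity indicates reporter induction.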

In test [17] the target is Peroxisome proliferator-activated receptor gamma (Homo sapiens) (UniProt P37231). The experiment in a line: qHTS assay to identify small molecule agonists of the peroxisome proliferator-activated receptor gamma (PPARg) signaling pathway (AID 743094; active means well fitted activation curve with a large enough effect in the signal ratio in the repeat runs, not every such curve was filed as active; inconclusive means weak or mixed curves, or effect the other way; inactive means no such curve, though single readings can be large or run the other way; the % refers to the signal ratio; further: on the % scale 0 is the no-effect control and ±100 the full control effect). The gist of the method:
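GeneBLAzer PPARg UAS-bla HEK293H cells carrying a stably integrated beta-lactamase reporter were pre-incubated 5 h at 37C, then exposed to compounds in DMSO for 17 h at 37C; LiveBLAzer B/G FRET substrate was added for 1 h at room temperature and fluorescence read.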

Test [18] in a line: qHTS assay to identify small molecule antagonists of the thyroid receptor (TR) signaling pathway (AID 743065). The gist of the method:
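Antagonism measured as loss of luciferase signal in GH3 cells stably carrying a TRE-luciferase reporter, co-treated with compound and T3 (1 nM final) for 23.5 h at 37 C. Viability was read in the same well by CellTiter-Fluor.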

Chain of Aryl hydrocarbon receptor (Homo sapiens) (P35869 whole entry, looked up): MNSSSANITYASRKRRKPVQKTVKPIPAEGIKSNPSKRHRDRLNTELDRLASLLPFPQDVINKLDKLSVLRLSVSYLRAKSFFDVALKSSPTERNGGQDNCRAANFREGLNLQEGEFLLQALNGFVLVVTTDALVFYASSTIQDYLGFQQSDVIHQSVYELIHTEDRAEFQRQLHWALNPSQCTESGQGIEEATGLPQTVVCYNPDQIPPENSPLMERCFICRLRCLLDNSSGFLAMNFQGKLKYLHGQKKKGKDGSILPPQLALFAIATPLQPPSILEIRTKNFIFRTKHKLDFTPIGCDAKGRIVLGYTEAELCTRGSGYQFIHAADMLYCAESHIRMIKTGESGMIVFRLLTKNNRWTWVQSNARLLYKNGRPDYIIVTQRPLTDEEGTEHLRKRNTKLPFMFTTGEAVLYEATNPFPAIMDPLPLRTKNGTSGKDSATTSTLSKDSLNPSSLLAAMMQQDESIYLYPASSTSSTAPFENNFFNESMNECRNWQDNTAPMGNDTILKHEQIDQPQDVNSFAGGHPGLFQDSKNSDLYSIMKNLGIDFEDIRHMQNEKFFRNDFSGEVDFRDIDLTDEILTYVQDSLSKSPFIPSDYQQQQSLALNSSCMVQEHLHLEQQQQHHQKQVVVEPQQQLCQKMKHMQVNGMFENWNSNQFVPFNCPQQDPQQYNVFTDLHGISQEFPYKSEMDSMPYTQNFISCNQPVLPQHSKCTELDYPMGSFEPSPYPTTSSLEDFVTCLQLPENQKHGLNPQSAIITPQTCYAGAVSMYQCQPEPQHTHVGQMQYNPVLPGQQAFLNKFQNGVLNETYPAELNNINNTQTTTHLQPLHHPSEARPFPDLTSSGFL
Chain of Peroxisome proliferator-activated receptor gamma (Homo sapiens) (P37231 whole entry, looked up): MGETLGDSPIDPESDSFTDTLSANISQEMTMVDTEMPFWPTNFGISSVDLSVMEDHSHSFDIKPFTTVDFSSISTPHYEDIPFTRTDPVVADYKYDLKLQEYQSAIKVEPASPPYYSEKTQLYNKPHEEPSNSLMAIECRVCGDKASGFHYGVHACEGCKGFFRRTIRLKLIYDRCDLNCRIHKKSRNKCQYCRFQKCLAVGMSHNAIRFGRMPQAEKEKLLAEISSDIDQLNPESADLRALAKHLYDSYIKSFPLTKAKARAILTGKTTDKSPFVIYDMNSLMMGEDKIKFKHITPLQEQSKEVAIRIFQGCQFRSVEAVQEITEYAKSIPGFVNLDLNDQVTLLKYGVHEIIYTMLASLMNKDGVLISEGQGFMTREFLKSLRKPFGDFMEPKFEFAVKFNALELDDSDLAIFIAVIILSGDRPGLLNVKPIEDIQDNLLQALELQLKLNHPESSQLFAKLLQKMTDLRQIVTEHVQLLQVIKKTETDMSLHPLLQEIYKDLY
Chain of Estrogen receptor (Homo sapiens) (P03372 whole entry, looked up): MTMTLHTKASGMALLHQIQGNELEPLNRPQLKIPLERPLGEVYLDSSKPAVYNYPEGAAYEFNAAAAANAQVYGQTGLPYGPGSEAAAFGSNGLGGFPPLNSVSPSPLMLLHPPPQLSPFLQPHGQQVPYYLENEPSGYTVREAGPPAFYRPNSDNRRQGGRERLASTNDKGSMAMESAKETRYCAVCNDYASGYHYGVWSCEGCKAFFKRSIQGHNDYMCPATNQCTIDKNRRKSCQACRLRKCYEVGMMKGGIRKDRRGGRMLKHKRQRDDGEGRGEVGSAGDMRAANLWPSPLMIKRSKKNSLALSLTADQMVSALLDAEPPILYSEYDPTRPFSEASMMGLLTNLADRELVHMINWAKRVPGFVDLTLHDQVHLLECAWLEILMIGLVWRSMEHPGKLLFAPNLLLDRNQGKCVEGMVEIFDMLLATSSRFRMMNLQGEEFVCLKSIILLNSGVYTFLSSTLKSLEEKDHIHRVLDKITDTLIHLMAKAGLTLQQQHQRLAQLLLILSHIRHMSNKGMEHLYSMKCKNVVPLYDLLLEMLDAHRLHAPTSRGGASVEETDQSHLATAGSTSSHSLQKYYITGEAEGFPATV
Chain of Aromatase (Homo sapiens) (P11511 whole entry, looked up): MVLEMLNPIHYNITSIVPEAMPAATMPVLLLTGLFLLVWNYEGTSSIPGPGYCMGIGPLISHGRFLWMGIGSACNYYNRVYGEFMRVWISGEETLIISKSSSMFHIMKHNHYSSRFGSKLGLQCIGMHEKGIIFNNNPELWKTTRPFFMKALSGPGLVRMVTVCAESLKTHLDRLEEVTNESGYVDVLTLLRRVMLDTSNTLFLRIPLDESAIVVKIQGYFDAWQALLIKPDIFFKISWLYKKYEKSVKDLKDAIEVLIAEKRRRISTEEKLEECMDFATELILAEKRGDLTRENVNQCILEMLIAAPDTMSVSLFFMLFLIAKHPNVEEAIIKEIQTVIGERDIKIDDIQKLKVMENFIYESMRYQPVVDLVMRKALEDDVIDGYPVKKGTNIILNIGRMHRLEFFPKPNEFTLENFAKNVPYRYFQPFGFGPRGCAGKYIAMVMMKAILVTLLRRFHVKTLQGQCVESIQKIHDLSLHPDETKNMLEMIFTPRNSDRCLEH

As to `CCCCCC/C=C\CCCCCCCC(=O)O`, the Potency result in test [1], in test [2], in test [3], in test [4], in test [5] and in test [6] was “inactive” throughout. Further, the Potency entry (in the test with Aromatase (Homo sapiens); in test [7]; in test [8]; in test [9]; in test [10]; in test [11]) was “inactive” throughout. The Potency entry in test [12] was “inactive”.

With `CN(C)Cc1cc(C(C)(C)C)c(O)c(C(C)(C)C)c1`, the molecule was classed as inactive in test [13]. For the same molecule, the Potency result (in test [2]; in the test with Aromatase (Homo sapiens); in [7]; in test [9]; in test [14]; in test [10]) was “inactive” throughout. For the same molecule, the Potency entry in [12], in test [15] and in test [16] was “inactive” in each case.

Consider `O=C(c1ccc(O)c(O)c1)c1ccc(O)cc1O`, for which the outcome in [13] was inactive. Moreover, the Potency is 34.6 µM [inconclusive] (active) in test [1], 3.46 µM [inconclusive] (active) in test [3], 3.85 µM (active) in test [4] and 5.44 µM (active) in [8]. Besides, the Potency result in [2], in test [5], in test [7], in [14], in test [10] and in test [12] was “inactive” each time. Further, the Potency result in test [15] is “inactive”.

As for `Cc1c2ccccc2c(C)c2c1ccc1ccccc12`, the Potency in [4] is 30.3 µM (active); in test [5] it was 67.9 nM (active) and 486 nM (active); in the test with Aromatase (Homo sapiens) it was “inactive and 27.3 µM (active)”; in test [8] it was 8.55 µM (active) and 21.7 µM (active); in test [10] it was 49 µM (active). The Potency entry in [6] and in [7] was “inactive” in each case.

For the molecule `CCCC(=O)OCOC(=O)C1=C(C)NC(C)=C(C(=O)OC)C1c1cccc(Cl)c1Cl` (stereo not given), the Potency result in test [14], in [10], in test [12], in test [15] and in test [16] was “inactive” in each case.

Turning to `C[C@H]1NCc2cc(-c3ccc4c(=O)c(C(=O)O)cn(C5CC5)c4c3OC(F)F)ccc21`, the call in test [13] was inactive. Besides, the Potency entry (in [1]; in test [3]; in [4]; in [5]; in [6]; in the test with Aromatase (Homo sapiens)) was “inactive” throughout. Further, the Potency entry in test [7], in [8], in test [9], in [17], in test [10] and in [11] was “inactive” each time. In addition, in test [12], the Potency entry is “inactive”.

Regarding `CC1=CCC(=C(C)C)CC1`, the Potency entry (in [1]; in test [2]; in test [3]; in test [5]; in test [6]; with Aromatase (Homo sapiens)) was “inactive” each time. Further, the Potency result in [7], in [17], in test [10], in test [12] and in [15] was “inactive” in each case. For the same molecule, the Potency in test [4] is 68.6 µM (active).

`O=C(O)CN(CCN(CC(=O)O)CC(=O)O)CC(=O)O`: the Potency entry (in test [2]; in [6]; in the test with Aromatase (Homo sapiens); in test [7]; in test [8]; in test [9]) was “inactive” in each case. The activity change, negative = cytotoxicity in test [10] is 4.6% [at 2.7 µM] (inactive); in [15] it was 20.3% [at 2.7 µM] (inactive). In [16], the activation is 0.0247% [at 2.7 µM] (inactive).

With `COc1ccc2c(c1)c(CC(=O)OC/C=C(\C)CC/C=C(\C)CCC=C(C)C)c(C)n2C(=O)c1ccc(Cl)cc1`, in test [10], the Potency result is “inactive”.

Take `Cc1cc(C)c(/C=C2\C(=O)Nc3ccccc32)[nH]1`: the result in test [13] was inactive. For the same molecule, the Potency in [1] was 26.8 µM [inconclusive] (active). Moreover, the Potency entry (in [2]; in test [4]; with Aromatase (Homo sapiens); in test [7]; in test [9]; in test [17]) was “inactive” throughout. Besides, the Potency result in [10], in [12] and in test [15] was “inactive” each time.

As for `C#C[C@]1(OC(C)=O)CC[C@H]2[C@@H]3CCC4=C[C@@H](OC(C)=O)CC[C@@H]4[C@H]3CC[C@@]21C`, the Potency entry (in [2]; in test [6]; in the test with Aromatase (Homo sapiens); in test [7]; in test [8]; in test [17]) was “inactive” throughout. Also, the Potency entry in test [10], in test [12], in test [15] and in [16] was “inactive” throughout. Further, the Potency in test [3] is 0.0085 µM [inconclusive] (active); in test [4] it was 0.7 nM (active) and 4.7 nM (active); in [5], 33.5 µM (active); in test [11], 26.6 µM (active).

With `O=C(O)Cc1ccc2c(c1)C(=O)c1ccccc1CO2`, the Potency entry in test [10] and in [15] was “inactive” each time.

Turning to `CCC(C)[O-].CCC(C)[O-].CCOC(=O)/C=C(/C)[O-].[Al+3]`, the Potency entry in [2], in test [6], in [9], in test [10], in [12] and in [15] was “inactive” throughout. Moreover, the Potency result in test [16] was “inactive”.

Take `Nc1cc(Cl)c(O)c(Cl)c1`: in [13], the outcome was inactive. For the same molecule, the Potency result (in test [2]; in test [3]; in test [4]; in test [5]; in test [6]; in the test with Aromatase (Homo sapiens)) was “inactive” each time. The Potency entry in test [7], in test [9], in [12] and in [15] was “inactive” throughout. The Potency in [8] is 61.1 µM (active).

Turning to `Cc1c(F)c(N2CCNC(C)C2)cc2c1c(=O)c(C(=O)O)cn2C1CC1` (stereo not given), the Potency entry in [1], in test [2], in [3], in test [4], in test [5] and in test [6] was “inactive” throughout. Further, the Potency result (with Aromatase (Homo sapiens); in [7]; in test [9]; in [17]; in [10]; in test [12]) was “inactive” each time. In addition, the Potency entry in test [15] and in [16] was “inactive” in each case.

As to `Nc1nc2c(ncn2COCCO)c(=O)[nH]1`, the Potency entry in [1], in test [2], in test [3], in test [4], in [5] and in test [6] was “inactive” in each case. Further, the Potency entry (with Aromatase (Homo sapiens); in test [7]; in test [8]; in test [10]; in test [15]) was “inactive” each time.

For the molecule `CN1CCC[C@@H]1CCO[C@](C)(c1ccccc1)c1ccc(Cl)cc1`, the Potency is 26.6 µM (active) in test [18] and 29.8 µM (active) in [12]. Also, the Potency entry in [2], in [6], in [8] and in test [15] was “inactive” throughout.
